Experimental data from PubChem BioAssay (Tox21).
Several values for one entry are separate records, joined by “and”; a condition that tells them apart may be missing. Equal entries are not always repeated. Results filed as inconclusive are left out. A call without a number means that no potency is given here. Activity calls are given as the source filed them. Calls follow the shape of the dose curve; as a rule, active = well fitted cell-killing curve with a large enough effect in the repeat runs; inconclusive = weak or mixed curves, or effect the other way; inactive = flat fitted curve, though single readings scatter.

experiment: qHTS assay to identify small molecule agonists of the androgen receptor (AR) signaling pathway in the presence of an antagonist - cell viability counter screen (AID 1259379); details: MDA-kb2 viability, CellTiter-Fluor, 16 h; series mostly up to 92.4 µM; also: nearly all actives have a fitted effect of over 25% in size
Description: National Center for Advancing Translational Sciences [NCATS]
NIH Chemical Genomics Center [NCGC]
U.S. Environmental Protection Agency [EPA]
National Institutes of Environmental Health Sciences [NIEHS]
National Toxicology Program [NTP]
U.S. Food and Drug Administration [FDA]
Androgen receptor (AR) is an important member of nuclear receptor family. Its signaling plays a critical role in AR-dependent prostate cancer and other androgen related diseases. Considerable attention has been given in the past decades to develop methods to study and screen for the environmental chemicals that have the potential to interfere with metabolic homeostasis, reproduction, developmental and behavioral functions. Therefore AR binding assay for screening against androgen agonists and antagonists can be used to identify potential endocrine disruptors.
MDA-kb2 cells (from ATCC, deposited by Wilson et al.) are human breast carcinoma cells that were stably transfected with a luciferase reporter gene under control of the MMTV promoter that contains response elements for both androgen receptor (AR) and glucocorticoid receptor (GR). This particular screening for measuring luciferase reporter gene activity using MDA-kb2 cells against Tox21 10K library compounds is a confirmation study on agonist mode screening in the presence of AR-antagonist compound (Nilutamide) at 3.0uM final concentration. The cytotoxicity of the compounds was tested in parallel by measuring the cell viability using CellTiter-Fluor assay system (Promega, Madison, WI) in the same wells.
Tox21 Assay Protocol Summary:
MDA-kb2 cells (cells cultured without CO2) were dispensed at 3,000 cells/well in 4uL of culture medium into white wall/solid-bottom 1536-well plates (Corning Life Sciences, Corning, NY) using a Multidrop Combi (Thermo Fisher Scientific Inc., Waltham, MA) dispenser. The assay plates were incubated at 37C and 0% CO2 for 5hr. One uL of 3.0uM (final concentration) Nilutamide or assay buffer was added using two separate tips of Flying Reagent Dispenser (FRD, Aurora Discovery, San Diego, CA). Then 23nL of compounds dissolved in DMSO at 15 concentrations and positive controls were transferred to the assay plates using a Pintool station (Wako, San Diego, CA). The assay plates were incubated at 37C and 0% CO2 for 16 hr. After 15hr incubation at 37C, 1uL/well CellTiter-Fluor reagent (Promega Corporation) was added to each well of the assay plates using FRD. After 1hr incubation at 37C and 0% CO2, the fluorescence signal was measured using a ViewLux plate reader (PerkinElmer, Shelton, CT).
Potency is read from the fitted curve at half-maximal effect.

Structure (SMILES) | Potency
CCCCCCCCCCCC[N+](C)(C)CCCCCCCCCCCC | 30.6 µM (active)
CCCCC(CC)COP(=O)(O)OCC(CC)CCCC (stereo not given) | inactive
Nc1ccc(N)c2ccccc12 | 61.1 µM (active)
CCCC1O[C@@H]2C[C@H]3[C@@H]4CCC5=CC(=O)C=C[C@]5(C)[C@H]4[C@@H](O)C[C@]3(C)[C@]2(C(=O)CO)O1 (stereo not given in full) | inactive
CCCCCCOC(=O)c1ccc(O)cc1 | inactive
CCCCCCCCCCC=O | inactive
O=C(Nc1cccc([N+](=O)[O-])c1)c1cc2ccccc2cc1O | 3.86 µM (active)
Cc1c(C)c2c(c(C)c1O)CCC(C)(COc1ccc(CC3SC(=O)NC3=O)cc1)O2 (stereo not given) | inactive
CC1(C)CCC(C)(C)c2cc(C(=O)Nc3ccc(C(=O)O)cc3)ccc21 | inactive
CCCCCCCCS(=O)C(C)Cc1ccc2c(c1)OCO2 (stereo not given) | inactive
C=C(C)C(=O)OCC[N+](C)(C)C | inactive
O=C(N/N=C/c1ccccc1O)c1ccncc1 | inactive
CCCCCCCCCCCCCCCS(=O)(=O)Oc1ccccc1 | inactive
COc1c(C)c2c(c(O)c1C/C=C(\C)CCC(=O)O)C(=O)OC2 | inactive
COC(=O)C1=C(C)NC(C)=C(C(=O)OCC(C)C)C1c1ccccc1[N+](=O)[O-] (stereo not given) | inactive
C=CC(=O)OCC(CO)(COC(=O)C=C)COC(=O)C=C | 19.4 µM (active) and 24.3 µM (active)
CC(C)(C)C(=O)OCOC(=O)C1N2C(=O)CC2S(=O)(=O)C1(C)C (stereo not given) | inactive
CCCC(C)c1ccccc1O (stereo not given) | inactive
Oc1cccc(-c2c3nc(c(-c4cccc(O)c4)c4ccc([nH]4)c(-c4cccc(O)c4)c4nc(c(-c5cccc(O)c5)c5ccc2[nH]5)CC4)C=C3)c1 | 8.41 µM (active)
CC(C)(C)CC(C)(C)c1ccc(OCCOCC[N+](C)(C)Cc2ccccc2)cc1 | 27.3 µM (active) and 21.1 µM (active)

Structure (SMILES) | Potency
CCCCCCCC/C=C/CCCCCCCC1=NCCN1CCO | 61.1 µM (active)
Cc1cccc(CN2CCN(C(c3ccccc3)c3ccc(Cl)cc3)CC2)c1 (stereo not given) | inactive
CCc1cc(Cc2cc(CC)cc(C(C)(C)C)c2O)c(O)c(C(C)(C)C)c1 | 54.5 µM (active)
CN1CCC(Nc2ncc3ncnc(Nc4ccc(F)c(Cl)c4)c3n2)CC1 | inactive
CNCc1cc(F)ccc1Oc1ccc(Cl)c(Cl)c1 | 54.5 µM (active)
CCC(Cl)C(Cl)C(Cl)CC(Cl)C(Cl)C(C)Cl (stereo not given) | inactive
Cc1cc(O)c2ccccc2c1O | 26.6 µM (active)
CCCCCCCCOC(=O)c1ccc(O)cc1 | inactive
OC1(c2ccc(Cl)c(C(F)(F)F)c2)CCN(CCCC(c2ccc(F)cc2)c2ccc(F)cc2)CC1 | 18.8 µM (active)
CCN1/C(=C/C=C/c2sc3ccccc3[n+]2CC)Sc2ccccc21 | 1.16 µM (active)
Clc1ccc2cc3ccccc3cc2c1 | inactive
CCCCCCCCCCCCCCCCCC[N+](C)(C)Cc1ccccc1 | 55 µM (active)
CS(=O)(=O)CCNCc1ccc(-c2ccc3ncnc(Nc4ccc(OCc5cccc(F)c5)c(Cl)c4)c3c2)o1 | 15 µM (active)
S=c1[nH]c2ccccc2s1 | inactive
CC(=O)SC[C@@H](Cc1ccccc1)C(=O)NCC(=O)OCc1ccccc1 | inactive
O=C1c2ccccc2Cc2ccccc21 | inactive
Cc1ccc(-n2nc(C(C)(C)C)cc2NC(=O)Nc2ccc(OCCN3CCOCC3)c3ccccc23)cc1 | inactive
COc1ccc(CN2CCN(C(c3ccc(F)cc3)c3ccc(F)cc3)CC2)c(OC)c1OC | 26.6 µM (active)
NC(=O)N1C(=O)C(C(=O)c2cc(Cl)cs2)c2cc(F)c(Cl)cc21 (stereo not given) | 7.7 µM (active)
Cc1cc2c(cc1C(F)(F)F)N(C(=O)Nc1ccc(Oc3cccnc3C)nc1)CC2 | 55.3 µM (active)
